# m-calpain inh: blocks pig calpain II enzyme activity. purified calpain II, fluorogenic peptide substrate, 30 min. inhibition, % at 16 µM. 220,000 tested, 0.37% active. AID 1236;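 active = inhibition above about 50%, limit read from the data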
# ROMK primary: modulates human ROMK potassium channel activity; P48048; Tet-inducible ROMK, thallium flux fluorescence; actives lie on both sides; B-score at 10 µM; 130,000 tested, 2% active; AID 1918;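 active = signal ratio slope over the read window, or its plate-corrected B-score, at least 3 SD from the plate mean, either direction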;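 note: B-score of the F/F0 ratio slope over 7 to 12 s after thallium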
# L major viab: inhibitors of Leishmania major promastigote growth; Leishmania major promastigotes, resazurin fluorescence viability; inhibition, % at 10 µM; 200,000 tested, 9% active; AID 1063; in the data active = inhibition above about 50%;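 note: promastigotes grown with compound for 44 hours at 28 °C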
# WT yeast gro inh: growth inhibition of WT yeast, mitochondrial fusion screen; AID 1362; inhibition, % at 10 µM; 190,000 tested, 2.1% active; mitochondrial fusion phenotypic screen, WT strain; in the data active = inhibition above about 58%; tested in S. cerevisiae
# Cl transport mod: modulators of human KCC2 chloride dependent transport; Q9H2X9; KCC2 cells, thallium flux FluoZin-2 fluorescence; B-score of Tl+ flux slope (higher = more flux/activation; lower = inhibition) at 10 µM; 190,000 tested, 2.2% active; AID 1456;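 active = thallium flux slope and its plate-corrected score both differing from the plate sample mean at a set confidence after two filtering rounds, in either direction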;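 note: slope of fluorescence scaled to starting intensity during 10 to 20 s after thallium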
# Target sequence (Q9H2X9 whole entry, looked up): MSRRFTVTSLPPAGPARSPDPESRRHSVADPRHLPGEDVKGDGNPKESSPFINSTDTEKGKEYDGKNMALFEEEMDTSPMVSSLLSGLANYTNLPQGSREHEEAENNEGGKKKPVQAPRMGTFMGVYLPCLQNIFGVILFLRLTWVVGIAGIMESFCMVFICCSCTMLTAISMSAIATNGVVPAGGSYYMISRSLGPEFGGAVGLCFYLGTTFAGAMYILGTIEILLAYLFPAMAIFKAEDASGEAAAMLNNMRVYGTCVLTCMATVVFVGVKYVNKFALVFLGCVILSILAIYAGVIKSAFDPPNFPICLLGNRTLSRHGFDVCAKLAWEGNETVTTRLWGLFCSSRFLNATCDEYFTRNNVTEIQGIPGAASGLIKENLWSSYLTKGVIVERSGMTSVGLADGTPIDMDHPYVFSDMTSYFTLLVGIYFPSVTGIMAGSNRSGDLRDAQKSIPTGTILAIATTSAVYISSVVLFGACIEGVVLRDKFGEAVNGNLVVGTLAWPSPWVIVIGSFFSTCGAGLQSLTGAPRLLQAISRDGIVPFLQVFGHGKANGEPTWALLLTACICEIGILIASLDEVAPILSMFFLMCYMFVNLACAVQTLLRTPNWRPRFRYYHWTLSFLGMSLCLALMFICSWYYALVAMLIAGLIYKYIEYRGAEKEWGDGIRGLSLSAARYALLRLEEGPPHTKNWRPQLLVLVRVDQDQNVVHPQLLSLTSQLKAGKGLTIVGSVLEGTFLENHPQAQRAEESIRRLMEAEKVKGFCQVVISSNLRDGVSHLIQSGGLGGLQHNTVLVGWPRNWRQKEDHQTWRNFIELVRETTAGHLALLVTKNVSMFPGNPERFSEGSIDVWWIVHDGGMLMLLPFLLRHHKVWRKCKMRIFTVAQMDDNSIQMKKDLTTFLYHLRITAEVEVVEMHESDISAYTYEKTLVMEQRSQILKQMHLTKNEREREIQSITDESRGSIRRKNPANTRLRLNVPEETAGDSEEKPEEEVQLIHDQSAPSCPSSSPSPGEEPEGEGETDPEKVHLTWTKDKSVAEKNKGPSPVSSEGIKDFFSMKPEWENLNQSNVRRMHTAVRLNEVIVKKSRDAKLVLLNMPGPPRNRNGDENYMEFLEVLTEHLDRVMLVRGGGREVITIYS
# Numbers without * were called inactive; i = inactive; / = no result shown. Only some compounds are listed: those with a hit (about 12% of all), similar ones and a draw of the others.
SMILES,m-calpain inh,ROMK primary,L major viab,WT yeast gro inh,Cl transport mod
COc1cc(NC(=S)Nc2cccc(Cl)c2Cl)c(OC)cc1Cl,7.4,/,59.4*,-6.7,0.584
COc1ccc(NC(=O)C2CCCC2)cn1,-33.1,-0.0341,-0.4,-16.1,1.16
COC(=O)c1ccc(C(=O)OC)c(=O)[nH]1,-107.2,/,/,/,-0.647
COc1ccc(-c2cc(-c3ccccc3)c(C#N)c(S(C)(=O)=O)n2)cc1,-205.3,/,97.6*,-32.1,0.424
CN1CCN(C2=C(Cl)C(=O)N(Cc3ccccc3)C2=O)CC1,0.2,-0.721,95.8*,1.8,0.217
Cc1cc(=O)oc2cc(NC(=O)C3CCCC3)ccc12,-411.5,0.579,100.5*,2.8,0.142
CCOC(=O)c1ccc(NC(=S)N(CCCN2CCCC2)Cc2ccco2)cc1,-18.7,-1.73,80.4*,-8.5,0.609
COc1cccc(-c2cc(C(=O)Nc3c(C)nn(Cc4ccccc4C)c3C)no2)c1,-9.6,0.11,52.5*,-5.4,/
COC(=O)c1cc(S(=O)(=O)Nc2ccsc2C(=O)OC)oc1C,-1.6,-0.0172,/,/,1.37
C/C(=N\O)c1oc2ccc3c(C)cc(=O)oc3c2c1C,6.0,0.0124,/,/,i
COc1ccc(-c2nnc(NC(=O)c3ccc(F)cc3)o2)cc1,11.8,/,97.7*,66.3,/
CCCCN1CCCC1CNC(=O)c1cc(C#N)c2ccccc2c1OC (stereo not drawn),11.0,/,/,-7.6,0.0388
O=C(N/N=C/c1c[nH]c2ccccc12)c1cc(-c2ccc(-c3ccccc3)cc2)n[nH]1,-137.5,-0.193,0.2,-4.2,1.39
CCc1c(C)nc(SCC(=O)N2CCCCC2CC)[nH]c1=O (stereo not drawn),-33.6,-0.029,/,/,-1.47
CCOc1cc(C2Nc3cccc4cccc(c34)N2)ccc1O,-155.3,-0.565,9.2,18.9,0.501
CCc1nc2c(cnn2-c2ccc(Cl)cc2)c(=O)n1-c1ccc(OC)cc1,-15.3,/,17.3,52.9,-1.4
COC1CCN(Cc2cn(Cc3ccccc3)nc2-c2cc3ccccc3o2)CC1,23.0,-2.54,50.5*,23.4,-1.22
COc1ccc(S(=O)(=O)NCC(c2cccnc2)N2CCN(c3ccccc3)CC2)cc1C (stereo not drawn),-24.8,-0.0922,96.9*,-4.5,0.85
N#CC1=C(N)Oc2ccc3ccccc3c2C1c1cccnc1 (stereo not drawn),16.8,1.01,88.0*,4.6,-1.24
O=C(c1cc(-c2ccc(Cl)cc2)n(-c2cc(Cl)ccc2Cl)n1)N1CCOCC1,-3.4,/,14.6,42.7,/
N#CCCN(CCC#N)C(=S)NC1CC2C=CC1C2 (stereo not drawn),12.3,/,/,/,/
CCOC(=O)N1CCN(CCC(=O)Nc2ccc(C)c(Br)c2)CC1,10.3,/,73.5*,0.0,-2.21
O=C(NN1C(=O)c2ccccc2NC1c1ccc([N+](=O)[O-])o1)c1ccc(Br)cc1 (stereo not drawn),12.2,-0.183,95.5*,-1.4,-1.35
O=C(NCC1CCCN(Cc2cccc(OCCO)c2)C1)c1ccc(F)cc1 (stereo not drawn),28.2,-0.0344,-1.4,-5.7,/
Cc1ccc(NC(=O)C2C(c3ccccc3)C2(Cl)Cl)c(C)c1 (stereo not drawn),33.5,-0.611,41.1,86.0*,0.45
SMILES,m-calpain inh,ROMK primary,L major viab,WT yeast gro inh,Cl transport mod
O=C(COc1c(Br)cc(Br)c2cccnc12)N1CCCCC1,-36.3,-0.759,5.3,23.5,0.239
Cc1ccc(C)c(N2CCN(C(=O)Nc3ccc4c(c3)N(C)C(=O)CS4)CC2)c1,-63.0,-0.599,50.1*,49.9,0.403
CCC1=Nc2cc(C(=O)NCc3cccnc3)ccc2Sc2ccc(C)cc21,-28.1,/,/,/,-1.21
Cc1ncc([N+](=O)[O-])n1Cc1ccc(Br)cc1,-1.7,-0.384,90.5*,20.8,-1.22
Cn1c(=NC(=O)c2ccccc2[N+](=O)[O-])sc2cc(S(C)(=O)=O)ccc21,-12.0,0.679,48.6,-0.3,1.01
S=C(c1cn(CCOc2ccccc2)c2ccccc12)N1CCCC1,13.8,/,98.4*,70.5*,-2.12
COC(=O)c1c(NC(=O)CN2CCC3(O)CCCCC3C2c2cc(OC)ccc2OC)sc(C)c1C (stereo not drawn),-45.6,-0.953,44.5,74.4*,1.17
O=C(NCCCn1ccnc1)c1cn(-c2ccccc2)nc1-c1ccc(F)cc1,20.7,-1.95,7.2,7.8,-0.0401
CCOC(=O)CC(NC(=O)c1cccc2c1C(=O)N(Cc1cccnc1)C2)c1ccc(OCC)c(OC)c1 (stereo not drawn),20.1,0.6,1.0,10.9,-0.101
Cc1cc(C(=O)Nc2cc(C)n(Cc3ccc(Cl)cc3)n2)no1,21.8,/,-5.8,12.8,-1.82
CC(CC(=O)Nc1nc2ccccc2[nH]1)n1ccnc1 (stereo not drawn),3.9,-1.52,-1.7,-5.1,0.607
O=S1(=O)CCC(NC(=S)Nc2ccc(Cl)cc2)C1 (stereo not drawn),-0.2,/,22.3,-7.3,0.324
CCOC(=O)c1c(NC(=O)OC)sc2c1CCC2,14.3,/,-0.9,22.2,-0.998
O=C(Cn1[nH]c(=O)c2ccccc2c1=O)NC1CCCCCC1,-2.0,0.309,2.8,-7.0,-0.385
S=C(c1cn(CCOc2cccc3ccccc23)c2ccccc12)N1CCCC1,-44.6,-0.135,94.9*,31.1,0.401
CCN(C(=O)COC(=O)c1cccnc1Nc1cccc(C(F)(F)F)c1)C1CCS(=O)(=O)C1 (stereo not drawn),-16.4,/,59.0*,-12.7,0.382
FC(F)(F)c1cc(Cl)c2nnc(C(F)(F)Cl)n2c1,22.7,0.439,-4.1,0.3,0.812
Cc1ccc(/C=C2\SC(=S)N(C3CCS(=O)(=O)C3)C2=O)o1 (stereo not drawn),-12.0,-1.86,46.2,-21.2,0.397
COc1ccc(-c2nn3c(-c4ccco4)nnc3s2)cc1OC,-44.8,/,88.4*,-1.5,-0.938
COC(=O)NNC(=O)C1CCC(C(=O)NNC(=O)OC)CC1 (stereo not drawn),-18.2,/,-5.2,-2.9,-0.00161
Cc1ccc(CNc2oc(-c3ccco3)nc2S(=O)(=O)c2ccccc2)cc1,18.7,-0.848,36.2,63.2*,-0.822
CCOc1ccc2c(c1)C(C)=CC(C)(C)N2C(=O)Nc1ccccc1F,-439.4,0.37,68.3*,-20.4,0.45
COc1ccc(CCNC(=O)c2cccc(S(=O)(=O)N3CCCCC3)c2)cc1,10.9,0.4,6.4,-3.1,1.22
CCOC(=O)C1=c2/c(=C/c3ccncc3)c(N)c(C(=O)OC)n2C(=O)C(c2ccncc2)S1 (stereo not drawn),-38.4,1.28,55.7*,11.5,-0.346
O=C(CC1C(=O)NCCN1Cc1ccccc1C(F)(F)F)NCCn1cccn1 (stereo not drawn),4.1,0.346,-8.6,17.7,0.000764
COc1ccc(C(=O)C2CCCN(S(=O)(=O)C(C)C)C2)c(C)c1 (stereo not drawn),-8.5,-0.013,-7.3,-5.5,-0.0167
O=S(=O)(NCC(c1ccco1)N1CCN(c2ccccc2)CC1)c1ccc(F)cc1 (stereo not drawn),-1.7,/,5.7,-11.2,-0.183
CCNC(=S)N/N=C1\C(=O)c2cccc3cccc1c23,-28.4,1.19,10.9,15.8,24.1*
COc1cccc(NC(=O)CC2S/C(=N\S(=O)(=O)c3ccccc3)N(c3ccccc3)C2=O)c1 (stereo not drawn),-9.8,0.448,61.4*,9.5,0.0131
Cc1ncc(CN2CCC(CO)(CCOc3ccccc3)CC2)s1,-1.9,/,/,/,-0.241
